This is an account of results in PubChem BioAssay (Tox21).

“And” between values parts separate entries of the source, which are not always exact repeats. Equal entries are not always repeated. Records with an inconclusive call do not appear. A number with no mark means an inactive call. The source made the active and inactive calls. Calls follow the shape of the dose curve; as a rule, active = well fitted activation curve with a large enough effect in the repeat runs; inconclusive = weak or mixed curves; inactive = flat fitted curve, though single readings scatter.
% is scaled to controls: 0 for no effect and ±100 for the full control effect; potency is read from the fitted curve at half-maximal effect.

A short description of the assay: A CellTox Green Cytotoxicity Assay to monitor cytotoxicity in HepG2 cells - 8 hour (AID 1224890). Also: nearly all actives have a fitted effect of over 45% in size. The following applies: CellTox Green fluorescence; series mostly up to 76.8 µM; cytotoxicity increase: at the top concentration. The method, boiled down: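 Using 1536-well format, dye-containing HepG2 suspension was seeded, allowed 5 h at 37 C/5% CO2, dosed by pintool with compounds, positive and negative controls, and imaged for fluorescence across 40 h.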
`N#Cc1ccc(N(CC(N)=O)CC(F)(F)F)cc1C(F)(F)F`: the “cytotoxicity increase” value was -16.1%.

Turning to `CCCCn1cc[n+](C)c1.[Cl][Fe-]([Cl])([Cl])[Cl]`, the “cytotoxicity increase” value was -8.67%.

For `CN1C2CCC(C)(C)C1CC(OC(=O)C(O)(c1cccs1)c1cccs1)C2` (centres undefined), the “cytotoxicity increase” value is 4.02% [at 35.3 µM].

As for `O=C(O)[C@H](O)[C@@H](O)C(=O)O`, the “cytotoxicity increase” value was 4.02%.

For the compound `ClC1=C(Cl)[C@]2(Cl)[C@H]3[C@H]([C@@H]4C=C[C@H]3C4)[C@@]1(Cl)C2(Cl)Cl`, the Potency was 54.9 µM (active).

Turning to `CCNc1nc(NC(C)C(C)C)nc(SC)n1` (centres undefined), the “cytotoxicity increase” value is 2.73%.

With `[Cl-].[Cl-].[Cl-].[Yb+3]`, the “cytotoxicity increase” value was -9.76%.

As for `CCN(CC)CCc1c[nH]c2ccccc12`, the “cytotoxicity increase” value was -0.335%.

`O=C(O)CCCCCCNC1c2ccccc2CCc2ccccc21`: the “cytotoxicity increase” value was 2.13% [at 35.3 µM].

In the case of `C#CCO`, the “cytotoxicity increase” value is -11.5%.

Turning to `CCn1cc[n+](C)c1` (tested in a mixture with another compound), the “cytotoxicity increase” value was -1.49%.

`CC(=O)[O-].CC(=O)[O-].O.O.[Zn+2]`: the “cytotoxicity increase” value was 4.47%.

Consider `Clc1cc(Cl)c(-c2cc(Cl)c(Cl)cc2Cl)cc1Cl`, for which the “cytotoxicity increase” value is 7.43% [at 35.3 µM].

As for `O=S(=O)(O)F`, the “cytotoxicity increase” value was -2.57%.

Take `COC(=O)/C=C(\C)OP(=O)(OC)OC`: the “cytotoxicity increase” value is 3.91%.

Turning to `CN=C=O`, the “cytotoxicity increase” value is -0.0218%.

Turning to `CNN`, the “cytotoxicity increase” value was 9.66%.

For the compound `CC[C@H](C)[C@H]1O[C@]2(C=C[C@@H]1C)C[C@@H]1C[C@@H](C/C=C(\C)[C@@H](O[C@H]3C[C@H](OC)[C@@H](O[C@H]4C[C@H](OC)[C@@H](NC)[C@H](C)O4)[C@H](C)O3)[C@@H](C)/C=C/C=C3\CO[C@@H]4[C@H](O)C(C)=C[C@@H](C(=O)O1)[C@]34O)O2`, the Potency is 17.4 µM (active).

In the case of `O=[N+]([O-])c1ccccc1-c1ccccc1`, the “cytotoxicity increase” value is 2.68%.

For `COc1c2c(cc3c1OCO3)CCN(C)C2`, the “cytotoxicity increase” value was -1.57% [at 35.3 µM].

With `BrCC(Br)(Br)Br`, the “cytotoxicity increase” value is -3.67%.

Regarding `CCC[CH2][Sn]([CH2]CCC)([CH2]CCC)[CH2]CCC`, the Potency is 21.9 µM (active).

On to `O=[N+]([O-])c1cc(C(F)(F)F)c(Cl)c([N+](=O)[O-])c1Nc1ncc(C(F)(F)F)cc1Cl`, for which the “cytotoxicity increase” value was 6.7%.

With `CCCCN(CCCC)C(=S)[S-].CCCCN(CCCC)C(=S)[S-].[Ni+2]`, the “cytotoxicity increase” value is -0.699% [at 35.3 µM].

`CCCCn1cc[n+](C)c1` (tested in a mixture with another compound): the “cytotoxicity increase” value is 0.833%.

Take `CCC(C)Br` (centres undefined): the “cytotoxicity increase” value is 0.713%.

`C[N+]1(C)[C@@H]2CC[C@H]1CC(OC(=O)C(CO)c1ccccc1)C2` (some centres undefined): the “cytotoxicity increase” value was -0.339% [at 35.3 µM].

As for `CCCCc1ccccc1`, the “cytotoxicity increase” value was 0.236%.

Turning to `NC(=O)C(Cl)Cl`, the “cytotoxicity increase” value is 0.395%.

In the case of `COP(=S)(OC)Oc1ccc([N+](=O)[O-])c(C)c1`, the “cytotoxicity increase” value was 0.109%.

As to `CNC(=O)Oc1cc(C)cc(C(C)C)c1`, the “cytotoxicity increase” value is -2.25%.

As for `CN`, the “cytotoxicity increase” value is -0.971%.

In the case of `CCNS(=O)(=O)C(F)(F)C(F)(F)C(F)(F)C(F)(F)C(F)(F)C(F)(F)C(F)(F)C(F)(F)F`, the “cytotoxicity increase” value is 0.782%.

For `[F][Sn]([c]1ccccc1)([c]1ccccc1)[c]1ccccc1`, the Potency is 2.45 µM (active).

For `Clc1c(Cl)c(Cl)c(Cl)c(Cl)c1Cl`, the cytotoxicity increase is 1.99% [at 6.97 µM].

In the case of `Nc1nc(N)c(N)c(N)n1`, the Potency was 49.2 µM (active).

With `Fc1ccc(C(OCCN2CCN(CCCc3ccccc3)CC2)c2ccc(F)cc2)cc1`, the Potency is 23.9 µM (active).

`CCN(CC)C(=O)N[C@@H]1C=C2c3cccc4[nH]cc(c34)C[C@@H]2N(C)C1`: the “cytotoxicity increase” value was -6.94% [at 35.3 µM].

In the case of `O=C1C2(Cl)C3(Cl)C4(Cl)C(Cl)(Cl)C5(Cl)C3(Cl)C1(Cl)C5(Cl)C24Cl` (centres undefined), the Potency was 21.5 µM (active) and 41.8 µM (active).
